In ChEMBL document CHEMBL3433997, “St. Jude Leishmania screening dataset” (2016):

What was measured:
Assay type in all cases: functional
[1] = biological target: Solute carrier family 2, facilitated glucose transporter member 1 (Homo sapiens) (UniProt P11166); experiment: ST_JUDE_LEISH: Cytotoxicity at 2uM final concentration against transgenic Leishmania Mexicana promastigotes LmGLUT1 that are glucose transport deficient and complemented with the human glucose transporter GLUT1. Activity is measured by DNA content using SYBR green in vitro
[2] = biological target: Hexose transporter 1 (Plasmodium falciparum) (UniProt O97467); experiment: ST_JUDE_LEISH: Cytotoxicity at 2uM final concentration against transgenic Leishmania Mexicana promastigotes LmPfHT that are glucose transport deficient and complemented with the Plasmodium falciparum hexose transporter. Activity is measured by DNA content using SYBR green in vitro
[3] = biological target: Glucose transporter (Leishmania mexicana) (UniProt O61059); experiment: ST_JUDE_LEISH: Cytotoxicity at 2uM final concentration against transgenic Leishmania Mexicana promastigotes LmGT2 that are glucose transport deficient and complemented with the L. Mexicana glucose transporter 2. Activity is measured by DNA content using SYBR green in vitro

Chain of Solute carrier family 2, facilitated glucose transporter member 1 (Homo sapiens) (P11166 whole entry): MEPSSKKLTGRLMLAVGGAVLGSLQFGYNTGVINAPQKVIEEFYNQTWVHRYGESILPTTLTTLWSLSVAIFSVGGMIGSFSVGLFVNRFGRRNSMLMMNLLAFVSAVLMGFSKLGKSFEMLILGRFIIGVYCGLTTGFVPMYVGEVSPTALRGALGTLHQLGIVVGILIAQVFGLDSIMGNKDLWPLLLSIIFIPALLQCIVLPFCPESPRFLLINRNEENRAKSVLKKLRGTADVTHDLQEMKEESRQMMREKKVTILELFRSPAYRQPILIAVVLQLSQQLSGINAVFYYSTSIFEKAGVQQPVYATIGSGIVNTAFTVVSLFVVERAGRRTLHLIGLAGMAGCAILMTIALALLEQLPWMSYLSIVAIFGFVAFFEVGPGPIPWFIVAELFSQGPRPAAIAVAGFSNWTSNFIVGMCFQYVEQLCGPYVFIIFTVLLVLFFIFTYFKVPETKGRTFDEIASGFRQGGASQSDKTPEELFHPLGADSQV

Row | Compound | inhibition [1] [%] | inhibition [2] [%] | inhibition [3] [%]
1 | Cc1cccc(NC(=O)c2ccc(C(=O)NC3CCN(CC4CCCCC4)CC3)cc2)c1 | 4.08 | 7.67 | 4.8
2 | O=C(Nc1cccc(CN2CCN(C(=O)c3cccc(F)c3)CC2)c1)c1cccs1 | 0.66 | 1.04 | -0.67
3 | NCC1CCCN1Cc1ccc(-c2ccc(-c3nc4cc(C(F)(F)F)ccc4[nH]3)s2)cc1 (configuration not stated) | 1.42 | -0.28 | -0.19
4 | COc1ccccc1-c1csc(C(=O)NCC2CCN(Cc3ccc(C(C)C)cc3)C2)c1 (configuration not stated) | -1.65 | -2.5 | -1.65
5 | Cc1sc2nc(CSc3ccccc3)nc(N3CCN(CC(=O)NC4CC4)CC3)c2c1C | -0.96 | -2.01 | -1.85
6 | Cc1occc1C(=O)Nc1nc(-c2ccccn2)nc2ccsc12 | 78.6 | 73.2 | 70
7 | Nc1ccc2nc(C=Cc3ccc(Cl)cc3)[nH]c2c1 | 3.56 | 3.93 | 5.14
8 | O=C(Nc1cccc(Oc2ccccc2)c1)N[C@H]1CCN(Cc2ccc(OCCCN3CCCCC3)cc2)C1 | 3.58 | 5.18 | 6.98
9 | O=C(Nc1cccc(Cl)c1Cl)N[C@H]1CCN(CCCCCNC(=O)C2CC2c2ccc(Cl)c(Cl)c2)C1 (some centres not stated) | 5.31 | 4.52 | 1.19
10 | FC(F)(F)c1cccc(-c2cc(NCCCn3ccnc3)nc(-c3ccncc3)n2)c1 | -3.57 | -1.14 | -0.33
11 | Cc1ccc(S(=O)(=O)N2CCN(C(=O)c3cc(-c4ccccc4)n[nH]3)CC2)cc1 | 4.96 | 2.9 | 2.37
12 | CS(=O)(=O)NCCCNCc1ccc(-c2ccc(-c3nc4cc(C(F)(F)F)ccc4[nH]3)cc2)cc1 | 2.14 | 2.39 | 1.11
13 | Cc1ccc(NC(=O)C2CCC2)cc1-c1ccc(C(=O)NCC2CC2)cc1 | 1.36 | 0.51 | 0.3
14 | CC(C)CNCc1ccc(-c2ccc(CN(CCCN3CCN(C)CC3)C(=O)/C=C/c3ccccc3)cc2)cc1 | 8.73 | 6.1 | 3.32
15 | O=C(/C=C/c1ccc(F)cc1)NC1CCC(CCN2CCc3ccccc3CC2)CC1 (configuration not stated) | 7.03 | 5.64 | 2.76
16 | C=CCc1ccc(C2CCN(CCCCNC(=O)c3ccc(NC(=O)c4ccc(Cl)cc4)cc3)CC2)cc1 | 0.91 | 0.58 | 0.46
17 | CCOc1ccc(C(=O)Nc2cc(Br)c3c(c2)CNCC3)cc1Cl | 1.83 | 2.23 | -0.05
18 | CCOc1ccccc1N1CCN(CCCNC(=O)/C(=C/C=C/c2cc3cc(Cl)c(Cl)cc3[nH]2)OC)CC1 | 1.44 | -0.07 | 1.24
19 | CCCCNc1cc(C)nc(NCc2ccccc2)n1 | 22.1 | 16.4 | 5.11
20 | CC1CCCCN1Cc1cccc(-c2c[nH]c3nc(NC4CCCC4)ncc23)c1 (configuration not stated) | 10.8 | 6.53 | 6.08
21 | Clc1ccc(CNC2CCN(CC3CCCCC3)CC2)cc1 | 5.87 | 11.2 | 10.2
22 | C=CCn1c(Sc2ccc(C#N)c([N+](=O)[O-])c2)nnc1-c1ccc(Cl)cc1 | 5.68 | 5.18 | 2.18
23 | CC(=O)Nc1ccc(C(=O)N2CCN(c3ccnc4cc(Cl)ccc34)CC2)cc1 | 1.26 | -0.89 | -0.23
24 | CC(=NNC(=N)N)c1ccc2c(ccc3ccccc32)c1 | 2.47 | 1.59 | 0.58
25 | CCOC(=O)c1ccc(NC(=O)N(Cc2ccc(-c3cccc(CN4CCNCC4)c3)cc2)C2CCN(Cc3ccccc3)CC2)cc1 | 2.49 | 1.96 | 7.56

Row | Compound | inhibition [1] [%] | inhibition [2] [%] | inhibition [3] [%]
26 | O=C(Nc1cccc(CN2CCCN(Cc3ccc(O)cc3)CC2)c1)c1cc2ccccc2o1 | -0.45 | 2.02 | 1.62
27 | c1ccc(COc2ccnc(NCCCOc3cccc(CN4CCCCC4)c3)c2)cc1 | 1.52 | 1.04 | -0.05
28 | CCC(C)CN1CCN(c2ccc(NC(=O)c3cccs3)cc2)C(C)C1 (configuration not stated) | 8.34 | 9.28 | 5.37
29 | O=C(/C=C/c1ccc(Cl)c(Cl)c1)NCCCCCN1CCCN(C(=O)Nc2ccc(F)c(F)c2)CC1 | 2.67 | 2.88 | 6.1
30 | O=C(Nc1cccc(CN2CCCN(Cc3cccc(Cl)c3)CC2)c1)c1ccc(Br)cc1 | 7.66 | 7.39 | 9.96
31 | Cn1c(N)c(C(=O)CSc2ncc(-c3ccc(F)cc3)n2Cc2ccccc2)c(=O)n(C)c1=O | 2.53 | 1.62 | 3.15
32 | COc1ccc(CNC(=O)c2cc3c(=O)n4ccccc4nc3n(CCc3ccccc3)c2=N)cc1 | 15.5 | 12 | 9.96
33 | O=C(c1cc(-c2ccco2)n[nH]1)N1CCN(S(=O)(=O)c2ccc(Cl)cc2)CC1 | -0.38 | -0.62 | -1.09
34 | CC(C)COc1ccc(Cl)cc1Cc1ccc(-c2nc3cnc4ccccc4c3[nH]2)o1 | 3.89 | 2.77 | 2
35 | CC(=O)Nc1ccc(CN(Cc2ccc(OC(C)(C)C)cc2)Cc2ccc3c(c2)OCCO3)cc1 | 7.25 | 3.27 | 6.45
36 | CC(C)c1ccc(CN2CCC(CNC(=O)c3cc(-c4ccccc4F)cs3)C2)cc1 (configuration not stated) | 4.5 | 4.88 | 8.4
37 | CN1CCC(NCc2ccc(-c3cccc(S(=O)(=O)NCc4ccccc4)c3)cc2)CC1 | 2.23 | 3.01 | -1.01
38 | COc1ccc(CNCc2cccc(-c3ccc(-c4nc5ccccc5[nH]4)s3)c2)cc1 | 5.19 | 3.24 | 2.44
39 | CN(C)CCOc1ccc(-n2c(-c3nonc3N)nc3cncc(-c4ccc(F)cc4)c32)cc1 | 3.17 | 3.94 | 2.52
40 | Clc1ccc(OCc2ccccc2)c(Cc2ccc(-c3nc4cnccc4[nH]3)o2)c1 | 0.59 | 2.01 | 0.25
41 | O=c1cc(NCCC(CNCc2ccc(Br)o2)NCc2cc(Br)cc(Br)c2)[nH]c2ccccc12 (configuration not stated) | 8.13 | 8.45 | 6.87
42 | CCN(c1cc(C)nc(Nc2ccc(Cl)cc2)n1)[C@H]1CCN(Cc2ccccc2)C1 | 9.15 | 7.78 | 6.41
43 | C=CCOC(=O)N1CCC(CNCc2ccc(-c3ccc(-c4nc5ccccc5[nH]4)s3)cc2)C1 (configuration not stated) | 5.91 | 6.02 | 5.42
44 | O=C(NC1CC1)c1cnc(N2CCN(Cc3c(F)cccc3Cl)CC2)c(Cl)c1 | 12 | 1.02 | -3.18
45 | CCc1nc(N)nc(N)c1CCCOc1ccccc1Cl | 3.15 | 2.69 | -0.4
46 | Cc1cccc2nc(-c3ccc(-c4ccc(CN5CCCC(O)C5)cc4)s3)[nH]c12 (configuration not stated) | 6.59 | 7.2 | 3.86
47 | COc1cc(NCCCNCc2cn(S(=O)(=O)c3ccccc3)c3ccccc23)nc2ccccc12 | 3.92 | 4.04 | 3.17
48 | Cc1cc(=NN=Cc2ccccc2)c2cc(F)ccc2[nH]1 | 4.17 | 0.79 | 6.79
49 | Oc1ccc(CCCNc2nc(NCc3cccc4ccccc34)nc(NC3CCNCC3)n2)cc1 | -0.36 | 3.07 | 2
